Assay results taken from ChEMBL document CHEMBL3988442, “University of Dundee, Small-Polar-MMV Screening Library” (2021).

Assays:
[1] = target: T1, Aspartate--tRNA(Asp/Asn) ligase (Mycobacterium tuberculosis (strain ATCC 25618 / H37Rv)) (UniProt P9WFW3); experiment: Assay for Asp RNA synthetase-1 from Mycobacterium tuberculosis; type: functional; parameters: scale not given: direction of the effect not stated beside the values; details: 30 µM; further: in the data most compounds retested in dose-response had high values
T1 sequence (whole entry): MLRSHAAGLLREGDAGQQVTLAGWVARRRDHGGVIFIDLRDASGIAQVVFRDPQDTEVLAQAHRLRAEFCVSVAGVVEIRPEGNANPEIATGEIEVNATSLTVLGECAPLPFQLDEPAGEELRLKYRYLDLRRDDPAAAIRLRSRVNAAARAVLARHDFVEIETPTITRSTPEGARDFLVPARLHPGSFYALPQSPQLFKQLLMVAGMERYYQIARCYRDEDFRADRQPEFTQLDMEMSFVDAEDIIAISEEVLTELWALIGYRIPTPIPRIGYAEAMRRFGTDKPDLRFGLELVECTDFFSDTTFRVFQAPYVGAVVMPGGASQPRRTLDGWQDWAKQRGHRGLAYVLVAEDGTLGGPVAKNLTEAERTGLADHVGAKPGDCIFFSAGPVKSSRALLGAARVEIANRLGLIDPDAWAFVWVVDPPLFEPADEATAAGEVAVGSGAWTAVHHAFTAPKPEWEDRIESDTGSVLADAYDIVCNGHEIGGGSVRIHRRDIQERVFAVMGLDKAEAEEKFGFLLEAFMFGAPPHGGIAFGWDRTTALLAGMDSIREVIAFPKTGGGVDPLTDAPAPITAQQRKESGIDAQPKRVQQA

[2] = target: Shiga toxin 2 (Escherichia coli O157:H7) (UniProt P09385+P09386); experiment: E. coli 0.157:H7 Shiga Toxin SOP - stx2 screening assay; type: functional; parameters: scale not given: direction of the effect not stated beside the values; details: 30 µM

| Compound | Percent Effect [1] | Percent Effect [2] |
| --- | --- | --- |
| CCn1cc(Br)c(C(=O)NCc2cnn(C)c2)n1 | -2.73% | -41.5% |
| O=C(CCNC(=O)c1ccoc1)NCc1ccccc1F | 1.27% | 11.5% |
| Cn1cnc2c1CCN(CCS(=O)(=O)c1ccccc1)C2 | -1.69% | 0.397% |
| Cc1cc(N2CCCC2c2cnccn2)ncn1 (configuration not stated) | 0.908% | 9.94% |
| CN(C)c1cc2c(nn1)CCN(C(=O)C1CCc3ccccc31)C2 (configuration not stated) | 5.85% | 5.96% |
| CC(CNC(=O)c1ccc(F)cc1Cl)N1CCCC1 (configuration not stated) | 0.39% | -4.69% |
| Cc1cc(CN2CCN(c3ccc4nncn4n3)C(C)C2)no1 (configuration not stated) | -3.98% | -29.9% |
| Cc1cc(CN2CCN(C(=O)Nc3cccnc3)CC2)on1 | -2.97% | 26.4% |
| CN(CCn1cccn1)S(=O)(=O)N1CCCC1c1ccco1 (configuration not stated) | 4.31% | 20.4% |
| Cc1csc(NC(=O)CN2CCC(c3ccnn3CCO)CC2)n1 | -8.82% | -16.7% |
| Cc1cc(C)n(CC2CCCCN2CCCS(N)(=O)=O)n1 (configuration not stated) | -7.33% | -48% |
| Cc1occc1C(=O)N1CCC2(CCCN(CC3CCC3)C2=O)C1 (configuration not stated) | -2.62% | -2.14% |
| CCc1n[nH]c(C2CN(C(=O)c3cnc[nH]3)CCO2)n1 (configuration not stated) | -1.76% | 27.7% |
| COc1ccccc1CC1CCCN(CCC#N)C1 (configuration not stated) | -3.31% | 32.8% |
| CN1CCc2nc(C3CCN(C(=O)CCC4CCCC4)CC3)ncc2C1 | 2.63% | -43.2% |
| CS(=O)(=O)NCC1CCCN(Cc2ccc(F)c3cccnc23)C1 (configuration not stated) | 5.29% | -44.4% |
| COc1cccc(CNc2nc(O)cc(C3CC(=O)N(C)C3)n2)c1 (configuration not stated) | 4.42% | 12.2% |
| CC(C)n1cc(CN2CCCN(C(=O)c3cc(Cl)c[nH]3)CC2)cn1 | 5.29% | 3.9% |
| CC(C)CCN1CN=C(NS(=O)(=O)c2ccc(F)cc2)NC1 | -1.13% | -27.2% |
| COc1ccc(CNCc2ccc(N3CCCCC3)nc2)cc1OC | 1.06% | -82.1% |
| c1cnc(-c2nc(CN3CCC(c4ccn[nH]4)CC3)cs2)nc1 | -0.495% | -11.4% |
| Cn1ccc(CN2CCC(Oc3ccccc3)CC2)cc1=O | -1.21% | -5.66% |
| COC(=O)CN1CC(c2nc(Cc3ccccc3)no2)C1 | -4.57% | -14.5% |
| CC(O)CN1CCN(C(=O)c2cc3ccccc3[nH]c2=O)CC1 (configuration not stated) | -2.04% | 2.32% |
| Cc1cccc(COC[C@H]2CC[C@H]3[C@H](CCN3C(=O)CC3CC3)O2)n1 | -1.43% | 1.2% |
| Cc1ccccc1CS(=O)(=O)CC(=O)NCc1ccccc1F | 7.37% | 10.5% |

| Compound | Percent Effect [1] | Percent Effect [2] |
| --- | --- | --- |
| O=C(C1CCOCC1)N1C[C@@H]2C[C@@H](c3nc(C4CC4)cs3)O[C@@H]2C1 | 2.07% | 17.3% |
| Cc1cccc(C(=O)NCc2ccnc(N(C)C)c2)n1 | -1.33% | -8.62% |
| COCCN1CCN(CCS(=O)(=O)C(F)(F)F)CC1C (configuration not stated) | -2.33% | 96.7% |
| CC(C)C(C(=O)N1CCCN(Cc2nccn2C)CC1)N1CCCC1 (configuration not stated) | -3.15% | 27% |
| CCn1cc(CN2CCCn3nc(CCC(=O)NCCO)cc3C2)cn1 | 0.624% | -51% |
| O=C1CCc2cc(C(=O)NCc3ccc(-n4cncn4)nc3)ccc2N1 | -5.04% | 3.55% |
| CCCc1n[nH]c(C2CN(Cc3nnc(C4CC4)o3)CCO2)n1 (configuration not stated) | -8.48% | -20.6% |
| O=c1cc2c(nn1CN1CCN(c3cccc(Cl)c3)CC1)CCC2 | -1.19% | -4.9% |
| Cn1ccnc1CN1C[C@@H](CN2CCC(CO)CC2)[C@@H](CO)C1 | -1.77% | 12.7% |
| Cc1cccnc1CNCC1(O)CCCN(Cc2ccc(F)cc2)C1=O (configuration not stated) | 0.386% | 4.74% |
| O=C1CC[C@@H]2[C@@H](CCN2C(=O)c2ccsc2)N1CC1CC1 | -5.94% | 1.28% |
| O=C(O)C1(Cc2ccccc2Cl)CCN(c2ncccc2F)CC1 | 2.22% | -10.7% |
| Cc1cnn(CC2CCCN2Cc2nc3ccccc3nc2C)c1 (configuration not stated) | -1.82% | -1.37% |
| Cc1ccc(Cl)cc1N1CCC(CNC(=O)CCn2ccnc2)C1 (configuration not stated) | -2.41% | -19.4% |
| CC(C)(NCC(=O)NCCC#N)c1ccc2c(c1)OCCO2 | 11.1% | 14.2% |
| CC(C(=O)N1CCCC1)N1CCC(c2nccn2Cc2cscn2)CC1 (configuration not stated) | 1.8% | -3.75% |
| NC(=O)C1CCN(C(=O)Cn2nc(-c3ccccc3)oc2=O)C1 (configuration not stated) | 7.46% | -67.9% |
| COCCN1CCN(C(=O)c2cc(C(C)C)on2)[C@H]2CS(=O)(=O)C[C@H]21 | -3.12% | -5.69% |
| O=C1NCCCCC1Sc1nnc(C2CC2)n1C1CC1 (configuration not stated) | -6.09% | 3.62% |
| O=C(c1ccco1)N1CC[C@H]2[C@H]1CCN2CC1CCOCC1 | 1.99% | -28% |
| CN(Cc1cn2c(n1)CN(c1ncc(F)cn1)CC2)Cc1ccco1 | 2.34% | -8.28% |
| CCc1nc(C2CCCN2C(=O)CCc2ccc3c(c2)OCO3)no1 (configuration not stated) | 3.41% | 6.69% |
| CN(C)C(=O)Cc1ccc(NC(=O)NC2CCCCC2)cc1 | -1.13% | 1.55% |
| CC(NC(=O)NCCn1ccnc1)c1ccc2c(c1)NC(=O)CO2 (configuration not stated) | 0.942% | 5.67% |
| COc1ccc(CNC(=O)N(Cc2ccc(F)cc2F)C2CC2)cn1 | -9.17% | -13% |
